VACV Venus inh: inhibitors of vaccinia virus (Venus reporter). Vaccinia virus Venus reporter expression, fluorescence. AID 720580. 330,000 tested, 0.46% active. Potency, µM (titrated, usually from 36.5 µM), usual class: inhibitors; calls by dose curve; tested in A549 cells; note: nearly all actives have a fitted effect of over 30% in size
Pf growth 48h: P. falciparum growth inhibition at 48 hours (one generation) | 310,000 tested, 5.9% active | Potency, µM (doses to about 28.7 µM), usual class: inhibitors | AID 504832 | P. falciparum luciferase growth in erythrocytes, 48 h
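Luciferase-expressing parasites in RBCs, 2% Hct / 0.1% parasitemia final; RPMI 1640 + 0.5% Albumax; 37 C, 5% CO2, one generation; luminescence read-out, lower signal = inhibition.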
AMA1-RON2 inh: disrupts binding of P. falciparum AMA1 to RON2; 360,000 tested, 0.2% active; AlphaScreen AMA1-biotinylated RON2 peptide binding; AID 720542; Potency, µM (doses to about 58.2 µM), actives largely listed as inhibitors; note: nearly all actives have a fitted effect of over 45% in size
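AMA1 (3D7) with his tag at 25 nM final met compounds first, then biotinylated RON2 peptide at 25 nM; detection used donor plus acceptor beads, 10 µg/mL apiece, read by AlphaScreen after 30 min at room temperature.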
VACV mCherry inh: vaccinia inhibition (mCherry reporter); Vaccinia virus mCherry reporter infection, fluorescence; Potency, µM (doses to about 36.5 µM), hits mostly inhibitors; 310,000 tested, 0.63% active; calls by dose curve; tested in A549 cells; note: nearly all actives have a fitted effect of over 35% in size
Pf growth 96h: P. falciparum growth inhibition at 96 hour, primary screen for plastid delayed-death inhibitors. 320,000 tested, 6.9% active. AID 504834. Potency, µM (doses to about 28.7 µM), most hits filed as inhibitors. P. falciparum luciferase reporter growth, 96 h
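Delayed-death screen, second-generation endpoint: infected erythrocytes, 2% hematocrit, 0.05% parasitemia final; 96 hours at 37 C, 5% CO2; luciferase detection reagent; luminescence decrease equals reduced growth.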
A number is an active result; . = inactive; ? = inconclusive; / = no result shown; [ ] = dose if it differs, or a comment. A selection: hits, their analogues and other compounds. The true share with any hit is near 8.7%. Unless noted, calls come from the whole dose curve; as a rule, active = well fitted curve in the direction sought with a large enough effect; inconclusive = small, poorly fitted or top-dose-only effect, or another doubt; inactive = no such curve, though single readings can be large; an effect the other way counts as inactive or inconclusive.

SMILES | VACV Venus inh | Pf growth 48h | AMA1-RON2 inh | VACV mCherry inh | Pf growth 96h
Cc1cc(C)nc(-n2ncc3c2CC(c2cccc(Cl)c2)CC3=O)n1 (stereo not drawn) | ? | ? | . | 10µM | 4.1µM
Cc1cccc(N2CCN(CC(=O)N(C3CCCC3)C3CCS(=O)(=O)C3)CC2)c1C (stereo not drawn) | . | 10µM | . | . | ?
Cn1c(=O)c(C(=O)NNC(=O)c2ccccc2Br)c(O)c2ccccc21 | . | . | . | ? | 2.1µM
CCC(=O)Nc1ccccc1-c1nc2ccccc2n(C(CC)C(=O)Nc2cccc(C(C)=O)c2)c1=O (stereo not drawn) | . | / | / | . | /
CCc1ccc2[nH]c(=O)c(CN(Cc3ccco3)Cc3nnnn3Cc3ccco3)cc2c1 | . | / | / | . | /
Cc1cccn2c(=O)c3cc(C#N)c(=O)n(-c4nnc(SCc5ccc(F)cc5)s4)c3nc12 | . | / | / | . | /
O=C1/C(=C/c2ccc([N+](=O)[O-])cc2)C=C(c2ccccc2)N1c1ccccc1 | . | . | . | . | ?
O=C(NCCNc1ccnc2cc(Cl)ccc12)c1ccccc1F | / | 0.47µM | . | / | .
O=C(c1ccccc1)C(I)(I)N1CCOCC1 | . | / | / | . | /
CCc1c(C)sc2c1CCN(C(=O)Nc1cc(C)ccc1C)C2c1ccc(OC)cc1 (stereo not drawn) | . | / | / | . | /
CC(=O)OCCNc1cc(Sc2nc3ccccc3[nH]2)c2nonc2c1[N+](=O)[O-] | 112µM | ? | . | ? | ?
CCOC(=O)c1cc(-c2ccc(OC)cc2)n(CCC(=O)NCCc2ccccc2)c1C | . | / | / | . | /
O=C(COc1cc(O)c2c(=O)cc(-c3ccccc3)oc2c1)c1cccc([N+](=O)[O-])c1 | . | 4.1µM | . | . | .
O=C(COc1ccc(F)cc1Cl)Nc1cccc(S(=O)(=O)N2CCCCCC2)c1 | . | ? | . | . | 13µM
O=C1c2ccccc2NC(c2c(Cl)cccc2Cl)N1Cc1ccccc1 (stereo not drawn) | ? | 13.1µM | . | / | .
COc1ccc(C(=O)c2ccc(Br)cc2)cc1 | . | 11.7µM | . | . | ?
CC(=O)c1cccc(NC(=O)c2cc3sc(Cl)cc3n2C)c1 | . | / | / | . | /
Cc1ccc(CC(=O)O/N=C(\N)c2cccc([N+](=O)[O-])c2)cc1 | / | . | . | / | 15µM
COc1cc2c(NC3CCN(C)CC3)nc(N3CCCN(C)CC3)nc2cc1OCCN(C)CCN(C)C | . | / | / | . | /
O=C(CSc1nccn1-c1cccc(Cl)c1)Nc1ccc2c(c1)OCO2 | . | / | / | . | /
CCN(CC)S(=O)(=O)c1ccc2oc(SCC(=O)NC3CC3)nc2c1 | ? | . | . | 18µM | .
Cc1cccc(C)c1NC(=S)N/N=C1\CC2CC=CC12 (stereo not drawn) | . | ? | . | . | 9.3µM
Cc1ccc(OCC(=O)NC2CC(C)(C)NC(C)(C)C2)cc1C | . | . | . | . | .
COc1cccc(C(C(=O)NC2CCCC2)N(C(=O)c2ccco2)c2ccccc2F)c1OC (stereo not drawn) | . | 8.3µM | . | . | .
COC(=O)C1=C(C)N(Cc2ccccc2)C(=NCc2ccccc2)N[C@H]1c1ccccc1 | ? | ? | . | . | 1.69µM
SMILES | VACV Venus inh | Pf growth 48h | AMA1-RON2 inh | VACV mCherry inh | Pf growth 96h
CNS(=O)(=O)c1cccc(C(=O)OCC(=O)c2ccc(S(=O)(=O)N3CCCCC3)cc2)c1 | / | 13.1µM | . | / | ?
Cn1cc(S(=O)(=O)N2CCCCCC2)cc1C(=O)Nc1ccc(Cl)c(C(F)(F)F)c1 | . | / | / | . | /
CCOC(=O)C1(CC2CCCCO2)CCN(Cc2nc3ccccc3nc2C)CC1 (stereo not drawn) | . | ? | . | ? | 12µM
COc1ccc(CN(C)C(C)C(=O)Nc2ccc(S(=O)(=O)N3CCCCC3)cc2)cc1F (stereo not drawn) | / | 10.4µM | . | / | ?
CCCn1c(=NC(=O)c2ccncc2)c(C#N)cc2c(=O)n3cccc(C)c3nc21 | . | / | . | . | /
Cc1c(CCC(=O)NCCc2ccc(Cl)cc2)c(=O)oc2c(C)c(O)ccc12 | . | / | / | . | /
Cc1ccc(C(CC(=O)NCC2(c3ccccc3)CCCC2)c2ccccc2)c(O)c1 (stereo not drawn) | . | / | / | . | /
Cc1ccc(S(=O)(=O)NC2=C(N3CCN(Cc4ccccc4)CC3)C(=O)c3ccccc3C2=O)cc1 | . | ? | ? | . | /
CCN1CCN(c2ccc(NC(=O)c3ccc4c(c3)OCCO4)cc2C)CC1 | . | . | . | . | .
COC(=O)C1(O)CC(CC(C)C)=NN1C(=O)c1ccccc1 (stereo not drawn) | . | . | . | . | 0.29µM
Cc1ccc(-c2nnc(N3CCOCC3)c3ccccc23)cc1S(=O)(=O)NCC1CCCO1 (stereo not drawn) | . | 8.3µM | . | / | .
OC(c1cccc(Cl)c1)c1nccc2ccccc12 (stereo not drawn) | / | . | . | / | ?
COC(=O)c1ccc(NC(=O)CSc2nc3cc4ccccc4cc3[nH]2)cc1 | . | / | / | . | /
COc1ccc(C(=O)Cn2nnc(-c3ccccc3NC(=O)C3CCCCC3)n2)cc1 | . | 12µM | . | . | /
COC(=O)c1[nH]c2ccccc2c1NC(=O)CN1CCN(c2cccc(OC)c2)C(C)C1 (stereo not drawn) | / | 9.3µM | . | / | /
CCC(C)NC(=O)CSc1nc2c(sc3ccccc32)c(=O)n1Cc1ccccc1Cl (stereo not drawn) | . | / | / | . | /
Cc1ccc(-c2cc(C(=O)NC3=NCCS3)c3ccccc3n2)cc1C | . | ? | .[11.6 µM] | . | 2.1µM
Oc1ccc(N=Nc2ccc3c(c2)OCCO3)c2cccnc12 | ? | 1.04µM | . | ? | ?
CN(C)CCCN1c2ccccc2CCc2ccc(Cl)cc21 | . | 13µM | . | . | ?
O=C(C1CC1)N1CCC(C(O)(c2ccccc2)c2ccccc2)CC1 | / | . | . | / | /
COc1ccccc1N(CC(=O)NC1CCCC1)S(=O)(=O)c1cccc(C(F)(F)F)c1 | . | 13.1µM | . | . | ?
O=S(=O)(O)c1cccc2c(N=Nc3ccc(O)c4ncccc34)cccc12 | / | ? | . | / | .
CSc1ccc(CCNC(=O)c2cc3cc4cc(C)ccc4nc3s2)cc1 | . | / | / | . | /
O=C(Nc1ccsc1C(=O)NC1CCCCC1)c1ccc(F)cc1 | / | 1.7µM | . | / | 1.7µM
Oc1ccc(/C=C/c2nc(-c3ccccc3O)n(-c3ccccc3)n2)c(O)c1 | .[7.34 µM] | / | / | .[7.34 µM] | /
SMILES | VACV Venus inh | Pf growth 48h | AMA1-RON2 inh | VACV mCherry inh | Pf growth 96h
COc1cccc(C(=O)N(Cc2cc3ccc(C)cc3nc2N(C)C)C2CC2)c1OC | . | / | / | . | /
CCS(=O)(=O)N1CCC(n2c(C(F)(F)F)nc3cccnc32)CC1 | . | / | / | . | /
Cc1ccc(-c2cc(C(=O)Nc3ccc(S(=O)(=O)N4CC(C)OC(C)C4)cc3)[nH]n2)c(O)c1 (stereo not drawn) | . | 0.26µM | . | . | 0.66µM
COc1ccc(C)cc1N(C(=O)c1snc(C(N)=O)c1N)C(C(=O)NC1CCCCC1)c1ccc(C)o1 (stereo not drawn) | . | 9.3µM | . | . | ?
O=C(NC1=NCCS1)c1cc(-c2ccc(F)cc2)nc2ccccc12 | . | . | . | . | .
S=C(NNc1ccnc2cc(Cl)ccc12)Nc1ccccc1Cl | . | ? | . | . | .
Cc1ccc(SCCNC(=O)CN(c2ccccc2)S(=O)(=O)N(C)C)cc1 | . | / | / | . | /
Cc1cccc(Oc2coc3cc(OCC(=O)NC4CCCCC4)ccc3c2=O)c1 | .[7.34 µM] | / | / | .[7.34 µM] | /
